Results on six compounds are retold here after ChEMBL document CHEMBL1961873, “Compounds: GSK PKIS; Assays: Nanosyn kinase panel” (2012).

The target in test [1] is Tyrosine-protein kinase CSK (Homo sapiens) (UniProt P41240). Particulars: at 1 µM.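 Also: each value is an averaged inhibition reading.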
Test [2] addresses T1, Discoidin domain-containing receptor 2 (Homo sapiens) (UniProt Q16832).
T1 sequence (whole entry): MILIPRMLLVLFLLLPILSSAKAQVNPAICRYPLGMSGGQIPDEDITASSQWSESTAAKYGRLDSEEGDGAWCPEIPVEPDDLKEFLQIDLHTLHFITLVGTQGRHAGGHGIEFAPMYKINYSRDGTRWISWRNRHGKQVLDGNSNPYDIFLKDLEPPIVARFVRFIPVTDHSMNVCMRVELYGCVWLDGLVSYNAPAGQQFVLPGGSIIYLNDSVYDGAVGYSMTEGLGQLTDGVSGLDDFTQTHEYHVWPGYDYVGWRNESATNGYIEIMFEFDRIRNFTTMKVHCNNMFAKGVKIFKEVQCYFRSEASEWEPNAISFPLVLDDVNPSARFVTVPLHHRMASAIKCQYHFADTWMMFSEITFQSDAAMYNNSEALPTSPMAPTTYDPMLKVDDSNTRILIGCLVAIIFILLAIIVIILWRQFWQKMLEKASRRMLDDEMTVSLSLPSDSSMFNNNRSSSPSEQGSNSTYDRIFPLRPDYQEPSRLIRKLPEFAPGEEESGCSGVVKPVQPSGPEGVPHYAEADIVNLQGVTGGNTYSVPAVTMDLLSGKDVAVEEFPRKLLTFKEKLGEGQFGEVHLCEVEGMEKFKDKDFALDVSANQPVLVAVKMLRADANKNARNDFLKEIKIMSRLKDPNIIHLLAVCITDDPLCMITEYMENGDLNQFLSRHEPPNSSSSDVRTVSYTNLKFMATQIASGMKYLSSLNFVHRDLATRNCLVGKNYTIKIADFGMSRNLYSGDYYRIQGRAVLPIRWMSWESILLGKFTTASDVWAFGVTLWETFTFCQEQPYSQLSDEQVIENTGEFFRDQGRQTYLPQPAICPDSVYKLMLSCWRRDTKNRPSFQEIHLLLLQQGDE
Particulars: at 0.1 µM.

Test [3] deals with T1, Discoidin domain-containing receptor 2 (Homo sapiens). Particulars: at 1 µM.
Test [4] addresses Epidermal growth factor receptor (Homo sapiens) (UniProt P00533). Particulars: at 0.1 µM.
For test [5] the target is unchanged. Particulars: at 1 µM.
Test [6] concerns Epidermal growth factor receptor (Homo sapiens), P00533 [L858R]. The settings on record: at 0.1 µM.
Chain of Epidermal growth factor receptor (Homo sapiens), P00533 [L858R] (P00533 whole entry L858R): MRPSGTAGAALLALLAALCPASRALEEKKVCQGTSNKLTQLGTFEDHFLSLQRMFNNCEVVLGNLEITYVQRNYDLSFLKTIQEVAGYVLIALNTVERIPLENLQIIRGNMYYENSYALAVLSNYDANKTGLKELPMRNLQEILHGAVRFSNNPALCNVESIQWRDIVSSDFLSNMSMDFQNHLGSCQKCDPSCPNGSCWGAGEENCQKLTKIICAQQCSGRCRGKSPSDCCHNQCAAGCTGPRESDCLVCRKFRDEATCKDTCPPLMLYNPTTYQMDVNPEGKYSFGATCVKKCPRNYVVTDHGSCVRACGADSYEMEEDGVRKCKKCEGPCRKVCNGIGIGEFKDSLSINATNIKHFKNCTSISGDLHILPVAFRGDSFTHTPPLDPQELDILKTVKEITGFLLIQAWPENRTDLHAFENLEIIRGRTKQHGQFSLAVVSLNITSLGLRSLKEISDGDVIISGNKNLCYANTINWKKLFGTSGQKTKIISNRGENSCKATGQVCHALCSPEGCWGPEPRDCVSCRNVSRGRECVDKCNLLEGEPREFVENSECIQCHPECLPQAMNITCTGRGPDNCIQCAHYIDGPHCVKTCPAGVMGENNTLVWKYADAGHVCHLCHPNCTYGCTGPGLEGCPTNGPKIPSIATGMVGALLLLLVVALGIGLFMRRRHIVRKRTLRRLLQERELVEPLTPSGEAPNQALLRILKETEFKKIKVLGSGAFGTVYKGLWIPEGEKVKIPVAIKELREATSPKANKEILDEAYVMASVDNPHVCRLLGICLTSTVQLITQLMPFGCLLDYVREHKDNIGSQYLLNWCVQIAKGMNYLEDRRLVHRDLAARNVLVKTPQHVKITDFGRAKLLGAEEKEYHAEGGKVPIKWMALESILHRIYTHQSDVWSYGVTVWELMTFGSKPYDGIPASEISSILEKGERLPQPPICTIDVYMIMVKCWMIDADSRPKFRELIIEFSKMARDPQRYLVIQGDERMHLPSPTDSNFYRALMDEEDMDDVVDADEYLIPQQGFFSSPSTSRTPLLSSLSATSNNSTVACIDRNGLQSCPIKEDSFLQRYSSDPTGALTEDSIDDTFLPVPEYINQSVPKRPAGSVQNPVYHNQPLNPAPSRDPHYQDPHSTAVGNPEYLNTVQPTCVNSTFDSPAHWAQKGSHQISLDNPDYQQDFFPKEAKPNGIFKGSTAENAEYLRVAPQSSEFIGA
Test [7] has the same test system. Particulars: at 1 µM.
For test [8], the system named is Epidermal growth factor receptor (Homo sapiens), P00533 [L861Q]. Particulars: at 0.1 µM.
Chain of Epidermal growth factor receptor (Homo sapiens), P00533 [L861Q] (P00533 whole entry L861Q): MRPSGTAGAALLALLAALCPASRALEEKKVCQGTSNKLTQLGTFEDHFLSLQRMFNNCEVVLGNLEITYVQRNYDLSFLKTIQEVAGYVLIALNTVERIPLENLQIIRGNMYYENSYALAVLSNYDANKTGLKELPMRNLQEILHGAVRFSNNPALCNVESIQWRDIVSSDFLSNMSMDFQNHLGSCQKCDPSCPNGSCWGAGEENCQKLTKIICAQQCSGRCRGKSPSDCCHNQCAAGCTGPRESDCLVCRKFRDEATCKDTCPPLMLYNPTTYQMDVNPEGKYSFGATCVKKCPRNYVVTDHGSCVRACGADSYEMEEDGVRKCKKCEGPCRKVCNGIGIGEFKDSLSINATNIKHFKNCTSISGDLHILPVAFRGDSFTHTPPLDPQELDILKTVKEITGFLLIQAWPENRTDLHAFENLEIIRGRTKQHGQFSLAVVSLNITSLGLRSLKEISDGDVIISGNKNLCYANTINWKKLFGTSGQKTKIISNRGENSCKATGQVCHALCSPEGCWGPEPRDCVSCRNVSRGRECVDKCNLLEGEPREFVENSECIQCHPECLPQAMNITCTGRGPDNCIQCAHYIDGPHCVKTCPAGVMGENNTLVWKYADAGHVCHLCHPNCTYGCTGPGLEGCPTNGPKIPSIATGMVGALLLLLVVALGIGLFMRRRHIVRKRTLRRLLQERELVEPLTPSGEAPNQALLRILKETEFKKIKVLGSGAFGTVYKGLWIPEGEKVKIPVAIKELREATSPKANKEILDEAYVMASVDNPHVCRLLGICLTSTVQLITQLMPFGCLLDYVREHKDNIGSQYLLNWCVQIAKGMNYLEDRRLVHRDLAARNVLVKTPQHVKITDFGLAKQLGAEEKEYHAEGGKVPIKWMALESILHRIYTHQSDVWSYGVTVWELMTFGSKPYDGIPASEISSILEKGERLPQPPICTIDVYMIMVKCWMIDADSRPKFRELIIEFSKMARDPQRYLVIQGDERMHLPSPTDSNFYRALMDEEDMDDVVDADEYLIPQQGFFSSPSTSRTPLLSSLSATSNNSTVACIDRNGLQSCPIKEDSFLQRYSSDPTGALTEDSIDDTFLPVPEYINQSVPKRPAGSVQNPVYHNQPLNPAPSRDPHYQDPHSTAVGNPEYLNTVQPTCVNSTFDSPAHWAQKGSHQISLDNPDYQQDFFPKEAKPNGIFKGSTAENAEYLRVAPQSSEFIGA
Test [9] has the same test system. The settings on record: at 1 µM.
Test [10] deals with Epidermal growth factor receptor (Homo sapiens), P00533 [T790M]. Particulars: at 0.1 µM.
The test system is the same in test [11]. Particulars: at 1 µM.
In test [12] the test system is Epidermal growth factor receptor (Homo sapiens), P00533 [L858R,T790M]. Particulars: at 0.1 µM.
Test [13] has the same test system. Particulars: at 1 µM.
For test [14], the target named is Ephrin type-A receptor 2 (Homo sapiens) (UniProt P29317). The settings on record: at 0.1 µM.
Test [15] has the same target. Particulars: at 1 µM.
The target of test [16] is T2, Ephrin type-A receptor 3 (Homo sapiens) (UniProt P29320).
T2 sequence (whole entry): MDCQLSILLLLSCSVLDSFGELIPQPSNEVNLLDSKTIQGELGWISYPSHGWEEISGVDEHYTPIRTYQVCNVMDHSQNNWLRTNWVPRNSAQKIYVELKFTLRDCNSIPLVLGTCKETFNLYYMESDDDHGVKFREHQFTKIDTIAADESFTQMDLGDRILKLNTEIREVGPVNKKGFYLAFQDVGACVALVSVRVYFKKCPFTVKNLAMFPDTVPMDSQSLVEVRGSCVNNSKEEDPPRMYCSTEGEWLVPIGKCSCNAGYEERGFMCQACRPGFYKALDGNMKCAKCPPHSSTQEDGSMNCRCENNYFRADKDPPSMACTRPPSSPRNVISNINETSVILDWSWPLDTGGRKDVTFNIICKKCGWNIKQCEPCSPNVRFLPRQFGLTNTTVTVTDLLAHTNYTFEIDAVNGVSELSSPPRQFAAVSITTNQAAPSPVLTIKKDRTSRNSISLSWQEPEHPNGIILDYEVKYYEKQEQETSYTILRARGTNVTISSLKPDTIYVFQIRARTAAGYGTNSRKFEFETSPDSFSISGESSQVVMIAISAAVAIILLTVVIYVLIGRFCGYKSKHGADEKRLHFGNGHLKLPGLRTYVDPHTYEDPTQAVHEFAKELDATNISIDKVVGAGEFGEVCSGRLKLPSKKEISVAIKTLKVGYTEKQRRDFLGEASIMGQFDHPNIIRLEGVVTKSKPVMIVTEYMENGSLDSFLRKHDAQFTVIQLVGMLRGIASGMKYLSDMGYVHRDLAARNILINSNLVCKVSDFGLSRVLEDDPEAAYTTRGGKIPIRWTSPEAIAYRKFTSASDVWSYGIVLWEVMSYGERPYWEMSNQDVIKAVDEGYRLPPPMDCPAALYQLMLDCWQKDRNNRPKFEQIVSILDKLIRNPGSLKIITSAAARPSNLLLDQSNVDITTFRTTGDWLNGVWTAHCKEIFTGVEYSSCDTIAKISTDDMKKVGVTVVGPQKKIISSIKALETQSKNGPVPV
The settings on record: at 0.1 µM.

The target of test [17] is T2, Ephrin type-A receptor 3 (Homo sapiens). Particulars: at 1 µM.
The target in test [18] is Ephrin type-A receptor 4 (Homo sapiens) (UniProt P54764). The settings on record: at 0.1 µM.
Chain of Ephrin type-A receptor 4 (Homo sapiens) (P54764 whole entry): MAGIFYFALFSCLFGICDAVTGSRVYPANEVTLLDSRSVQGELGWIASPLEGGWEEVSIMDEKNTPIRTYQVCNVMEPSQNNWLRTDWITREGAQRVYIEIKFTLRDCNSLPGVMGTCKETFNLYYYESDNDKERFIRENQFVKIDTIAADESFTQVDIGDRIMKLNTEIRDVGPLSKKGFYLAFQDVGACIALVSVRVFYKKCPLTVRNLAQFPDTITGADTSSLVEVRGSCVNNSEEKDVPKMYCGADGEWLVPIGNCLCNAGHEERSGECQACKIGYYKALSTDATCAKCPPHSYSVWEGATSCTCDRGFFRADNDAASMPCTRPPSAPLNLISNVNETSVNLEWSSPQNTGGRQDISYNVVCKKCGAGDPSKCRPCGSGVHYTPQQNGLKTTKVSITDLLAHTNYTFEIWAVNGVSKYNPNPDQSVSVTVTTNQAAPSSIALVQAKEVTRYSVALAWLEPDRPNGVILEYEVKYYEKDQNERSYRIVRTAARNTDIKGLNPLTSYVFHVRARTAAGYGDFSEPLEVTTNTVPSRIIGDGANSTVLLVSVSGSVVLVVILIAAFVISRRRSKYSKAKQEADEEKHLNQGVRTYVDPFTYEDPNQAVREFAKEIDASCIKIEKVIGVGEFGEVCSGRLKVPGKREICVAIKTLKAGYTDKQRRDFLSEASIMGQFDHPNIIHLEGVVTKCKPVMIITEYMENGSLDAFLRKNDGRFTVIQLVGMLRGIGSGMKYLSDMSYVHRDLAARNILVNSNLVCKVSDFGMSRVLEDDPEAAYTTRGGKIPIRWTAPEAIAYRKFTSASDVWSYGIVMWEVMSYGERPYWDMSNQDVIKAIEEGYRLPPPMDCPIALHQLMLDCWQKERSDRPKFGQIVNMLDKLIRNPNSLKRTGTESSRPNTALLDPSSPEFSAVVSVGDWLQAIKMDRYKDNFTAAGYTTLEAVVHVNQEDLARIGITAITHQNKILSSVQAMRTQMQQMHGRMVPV
Test [19] shares this target. Particulars: at 1 µM.
Test [20] has as its target T3, Ephrin type-B receptor 2 (Homo sapiens) (UniProt P29323).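 Also: reported as mean inhibition of EPHB2, from the GSK PKIS dataset.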
T3 sequence (whole entry): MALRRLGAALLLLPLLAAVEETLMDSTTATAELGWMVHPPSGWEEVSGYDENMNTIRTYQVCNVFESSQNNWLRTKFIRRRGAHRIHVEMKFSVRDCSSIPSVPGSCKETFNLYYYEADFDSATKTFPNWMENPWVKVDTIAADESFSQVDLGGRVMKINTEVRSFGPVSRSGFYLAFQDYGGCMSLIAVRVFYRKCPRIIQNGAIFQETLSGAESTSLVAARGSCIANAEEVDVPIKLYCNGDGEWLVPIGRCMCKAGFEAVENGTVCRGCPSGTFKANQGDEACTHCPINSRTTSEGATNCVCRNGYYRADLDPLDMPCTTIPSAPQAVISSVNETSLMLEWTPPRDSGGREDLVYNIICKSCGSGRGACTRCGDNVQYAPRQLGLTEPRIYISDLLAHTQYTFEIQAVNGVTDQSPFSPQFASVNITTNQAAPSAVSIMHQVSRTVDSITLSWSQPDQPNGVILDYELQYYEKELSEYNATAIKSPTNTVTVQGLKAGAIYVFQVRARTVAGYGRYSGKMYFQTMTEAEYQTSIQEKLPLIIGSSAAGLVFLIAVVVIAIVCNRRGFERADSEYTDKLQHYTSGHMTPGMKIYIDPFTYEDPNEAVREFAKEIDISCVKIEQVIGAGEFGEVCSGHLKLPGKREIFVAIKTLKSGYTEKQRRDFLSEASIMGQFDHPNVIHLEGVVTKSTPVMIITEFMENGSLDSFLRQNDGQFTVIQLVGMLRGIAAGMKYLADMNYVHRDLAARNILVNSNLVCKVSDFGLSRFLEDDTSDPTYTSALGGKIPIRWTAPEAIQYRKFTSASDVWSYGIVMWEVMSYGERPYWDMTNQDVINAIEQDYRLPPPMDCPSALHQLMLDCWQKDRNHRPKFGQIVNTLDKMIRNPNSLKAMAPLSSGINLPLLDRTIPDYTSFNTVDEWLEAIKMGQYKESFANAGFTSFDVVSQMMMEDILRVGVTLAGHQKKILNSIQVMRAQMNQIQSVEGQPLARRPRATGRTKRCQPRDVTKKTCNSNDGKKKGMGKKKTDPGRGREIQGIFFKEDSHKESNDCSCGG
Particulars: at 0.1 µM.

A word on the inhibition: it is the drop in the measured response relative to a control, in per cent.

Chain of Epidermal growth factor receptor (Homo sapiens) (P00533 whole entry): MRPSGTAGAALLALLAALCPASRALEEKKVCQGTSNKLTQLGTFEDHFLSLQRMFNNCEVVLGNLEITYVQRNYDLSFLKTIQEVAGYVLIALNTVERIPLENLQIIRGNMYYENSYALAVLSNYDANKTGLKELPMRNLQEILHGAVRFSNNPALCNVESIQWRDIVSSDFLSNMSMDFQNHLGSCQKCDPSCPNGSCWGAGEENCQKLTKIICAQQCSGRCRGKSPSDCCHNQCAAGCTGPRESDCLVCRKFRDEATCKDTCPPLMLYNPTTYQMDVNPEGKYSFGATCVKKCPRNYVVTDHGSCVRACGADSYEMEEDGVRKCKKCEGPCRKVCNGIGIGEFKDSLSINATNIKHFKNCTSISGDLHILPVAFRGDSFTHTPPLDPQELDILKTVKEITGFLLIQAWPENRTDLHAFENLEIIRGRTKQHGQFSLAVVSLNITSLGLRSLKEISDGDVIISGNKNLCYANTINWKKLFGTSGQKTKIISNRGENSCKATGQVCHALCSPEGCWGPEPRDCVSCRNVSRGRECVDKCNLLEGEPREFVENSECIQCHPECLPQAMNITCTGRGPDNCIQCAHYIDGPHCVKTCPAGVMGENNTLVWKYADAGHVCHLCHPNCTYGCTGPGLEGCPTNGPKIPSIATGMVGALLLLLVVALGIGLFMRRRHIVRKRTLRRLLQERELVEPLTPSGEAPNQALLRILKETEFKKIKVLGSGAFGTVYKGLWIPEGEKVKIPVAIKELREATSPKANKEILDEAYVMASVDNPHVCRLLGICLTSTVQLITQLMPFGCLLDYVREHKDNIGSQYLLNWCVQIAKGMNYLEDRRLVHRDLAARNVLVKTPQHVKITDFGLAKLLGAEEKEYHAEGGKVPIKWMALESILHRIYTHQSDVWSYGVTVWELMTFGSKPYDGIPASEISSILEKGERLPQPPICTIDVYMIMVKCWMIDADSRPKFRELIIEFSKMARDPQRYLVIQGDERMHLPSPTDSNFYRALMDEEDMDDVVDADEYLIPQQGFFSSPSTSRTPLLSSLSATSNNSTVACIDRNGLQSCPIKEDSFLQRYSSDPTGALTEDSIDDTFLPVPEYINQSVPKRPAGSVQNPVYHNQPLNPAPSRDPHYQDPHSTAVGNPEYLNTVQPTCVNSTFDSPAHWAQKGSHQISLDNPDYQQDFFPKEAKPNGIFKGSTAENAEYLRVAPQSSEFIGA
Chain of Tyrosine-protein kinase CSK (Homo sapiens) (P41240 2-450 limits assumed): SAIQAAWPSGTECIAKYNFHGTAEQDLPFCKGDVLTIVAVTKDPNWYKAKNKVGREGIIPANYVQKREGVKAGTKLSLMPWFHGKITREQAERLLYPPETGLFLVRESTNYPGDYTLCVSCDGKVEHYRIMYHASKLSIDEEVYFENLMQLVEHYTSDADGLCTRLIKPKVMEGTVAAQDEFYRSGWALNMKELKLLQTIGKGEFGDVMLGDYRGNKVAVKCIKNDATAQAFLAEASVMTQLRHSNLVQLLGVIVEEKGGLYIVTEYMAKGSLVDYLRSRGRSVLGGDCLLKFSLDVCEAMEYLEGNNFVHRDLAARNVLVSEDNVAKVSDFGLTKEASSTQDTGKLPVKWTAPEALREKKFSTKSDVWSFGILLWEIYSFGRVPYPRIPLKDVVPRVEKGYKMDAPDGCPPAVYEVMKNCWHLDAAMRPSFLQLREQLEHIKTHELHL

On to `Fc1ccc(-c2ncn(C3CCNCC3)c2-c2ccnc(Oc3ccc4c(c3)OCO4)n2)cc1`, for which the inhibition is 6.08% in test [1]; 6.32% in test [2]; 7.88% in test [3]; 5.59% in test [4]; 13.1% in [5]; 4.4% in [6]. The inhibition in test [7] was determined as 18.7%; in [8], 3.06%; in test [9], 10.2%; in test [10], 2.39%; in test [11], 6.05%; in test [12] it was 1.3%. Further, the inhibition was found to be 7.04% in [13]; 3.08% in [14]; 2.37% in test [15]; 3.63% in test [16]; 10.3% in test [17]; 11.3% in test [18]. In addition, the figures for the inhibition in test [19] and in test [20] were 15.4% and 10.6%, respectively.
For the compound `CCc1nccc2c1nc(-c1nonc1N)n2CC`, the inhibition in test [1] is -3.01%; in test [2], 1.17%; in test [3], 2.38%; in test [4] it was 6.7%; in test [5], 7.54%; in [6] it was 0.22%. For the same compound, the inhibition in test [7] was -2.09%; in test [8] it was -1.13%; in test [9], -0.05%; in [10], -1.16%; in test [11], -1.27%; in test [12], -0.81%. Also, the inhibition in [13] was 1.48%; in test [14], 0.61%; in test [15], 0.69%; in test [16] it was -0.26%; in [17], 1.46%; in test [18], 0.87%. Further, the values for the inhibition in test [19] and in test [20] were -5.92% and -5.8%, respectively.
Regarding `O=C1Nc2ccccc2/C1=C/Nc1ccc(-n2cncn2)cc1`, the inhibition was 7.33% in [1]; -0.37% in [2]; 0.37% in test [3]; 4.22% in test [4]; 4.08% in [5]; 2.81% in test [6]. Besides, the inhibition in test [7] was determined as 4.05%; in test [8] it was 3.11%; in test [9], 4.38%; in test [10], 2.21%; in [11], 4.3%; in test [12], 2.89%. Besides, the inhibition in [13] was 1.3%; in [14], 1.55%; in test [15], 1.91%; in test [16], 2.74%; in [17], 4.04%; in test [18], 4.98%. Further, the values for the inhibition in test [19] and in [20] were 12.3% and 3.5%, respectively.
For the compound `NCc1ccc(-n2c(-c3nonc3N)nc3cnccc32)cc1`, the inhibition in [1] is 1.46%; in [2] it was 2.78%; in test [3], 3.01%; in test [4], 1.73%; in [5], 1.72%; in test [6], 3.13%. For the same compound, the inhibition is 1.55% in [7]; 2.5% in test [8]; 2.02% in test [9]; 3.36% in test [10]; 3.16% in [11]; 4.81% in [12]. Also, the inhibition in [13] amounted to 5.05%; in test [14], 0.49%; in test [15] it was 0.85%; in test [16] it was 7%; in test [17] it was 4.64%; in test [18], 9.54%. Also, the inhibition in test [19] worked out at 5.62%; in test [20] it was 6.63%.
Turning to `Nc1nccc(-c2c(-c3ccc(F)cc3)ncn2C2CCC(O)CC2)n1` (stereo not given), the inhibition in test [1] was -0.86%; in test [2] it was -0.26%; in test [3], 13.3%; in test [4], 4.04%; in test [5], 35.7%; in test [6] it was 18.4%. Further, the inhibition in test [7] was 76.8%; in [8] it was 4.44%; in test [9] it was 33.2%; in test [10] it was -1.86%; in test [11], 0.86%; in [12] it was 1.94%. Moreover, the inhibition in test [13] was 15.4%; in test [14], 0.36%; in test [15], 2.11%; in test [16], -4.93%; in test [17], -1.48%; in test [18], -4.75%. In addition, the results for the inhibition in test [19] and in test [20] were 14.5% and 7.37%, respectively.
On to `COc1cc2ncn(-c3cc(OCc4cccs4)c(C(N)=O)s3)c2cc1OC`, for which the inhibition in test [1] was 9.5%; in test [2] it was 3.95%; in test [3], 4.63%; in test [4] it was -1.17%; in test [5], 1.76%; in test [6], 4.34%. Moreover, the inhibition in test [7] was 18.5%; in test [8], 2.87%; in test [9] it was 7.86%; in test [10], 1.54%; in test [11], 5.88%; in test [12], -0.25%. The inhibition was 5.43% in test [13]; -1.31% in test [14]; -1.86% in [15]; -2.47% in test [16]; 0.85% in test [17]; 8.34% in test [18]. The inhibition came to 19.3% in test [19] and 7.38% in test [20].
